Data from PubChem BioAssay (NCATS).
Where “and” joins values, the source holds several entries; their conditions need not be identical. Equal entries are not always repeated. Inconclusive results are not listed. Entries that show only a call come without a potency. Some structures have more than one record in an assay (separate samples or runs), and their calls can disagree. Calls of active or inactive are those of the source. The call rests on the fitted dose curve; in most records, active means well fitted curve in the direction sought with a large enough effect; inconclusive means small, poorly fitted or top-dose-only effect, or another doubt; inactive means no such curve, though single readings can be large; an effect the other way counts as inactive or inconclusive.

What was measured:
[1] = Viability qHTS for spleen associated tyrosine kinase inhibitor (SYKi) naive MV4-11 cells (AID 1963823); further: nearly all actives have a fitted effect of over 40% in size
How it was run: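 Viability of MV4-11 AML cells lacking prior SYK inhibitor exposure is scored by CellTiter-Glo luminescence following 72 hr compound incubation at 37 C, 5% CO2, seeded at 500 cells per well.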

[2] = Viability qHTS for spleen associated tyrosine kinase inhibitor (SYKi) drug resistant MV4-11 cells (AID 1963824); further: nearly all actives have a fitted effect of over 35% in size
How it was run: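 CellTiter-Glo luminescence, read 10 min after reagent addition, reports viability after a 72 hr compound exposure. Cells are an MV4-11 line made resistant to SYK inhibition, seeded at 500 per well onto compound-containing plates.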

[3] = Cellular viability qHTS for adrenocortical cancer (ACC) cell line SW-13 (AID 1963989); conditions: SW-13 ACC cells viability, CellTiter-Glo, 48 h; activity (max response): stronger effect = lower value; further: nearly all actives have a fitted effect of over 65% in size;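 on activity (max response): cells grown in serum-free medium with ITS supplement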
How it was run: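 SW-13 cells in ITS-supplemented serum-free DMEM were plated overnight, then exposed for 48 h at 37C to compound titrations (up to 46 uM final). Viability was read by CellTiter-Glo luminescence; four-parameter logistic fits gave IC50 and efficacy.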

[4] = Cellular viability qHTS for adrenocortical cancer (ACC) cell line NCI-H295R (AID 1963990); further: nearly all actives have a fitted effect of over 60% in size
How it was run: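 Luminescent ATP read-out (CellTiter-Glo, 20 min RT) after 48 h drug exposure of NCI-H295R cells; a titration up to 46 uM final. Data normalized to doxorubicin (100% inhibition) and DMSO (0%); 4-parameter fit gives IC50, max response.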
Potency means the concentration at half of the fitted maximal effect.

Row | Structure (SMILES) | Potency [1] | Potency [2] | activity (max response) [3] | Potency [4] | Potency [3]
1 | COc1ccccc1OCC(O)CO (stereo unspecified) | inactive | inactive | 13.4% (inactive) | inactive | 
2 | CN1[C@@H]2CC[C@H]1CC(NC(=O)n1c(=O)[nH]c3ccccc31)C2 (stereo partly specified) | inactive | inactive | 2.49% (inactive) | inactive | 
3 | CCNC(=O)Nc1ncc(-c2cc(-c3c(C)cc(OC)cc3C)nc(-c3cnccn3)n2)s1 | inactive | inactive | -7.82% (inactive) | inactive | 
4 | CC(C)(O)c1coc(S(=O)(=O)NC(=O)Nc2c3c(cc4c2CCC4)CCC3)c1 | inactive | inactive | 5.8% (inactive) | inactive | 
5 | Cc1oc(=O)oc1COC(=O)[C@@H]1N2C(=O)[C@@H](NC(=O)[C@H](N)c3ccccc3)[C@H]2SC1(C)C | inactive | inactive | 7.35% (inactive) | inactive | 
6 | CN(C)CCn1nnnc1SCC1=C(C(=O)O)N2C(=O)[C@@H](NC(=O)Cc3csc(N)n3)[C@H]2SC1 | inactive | inactive | 8.48% (inactive) | inactive | 
7 | C1=C/COCc2cc(ccc2OCCN2CCCC2)Nc2nccc(n2)-c2cccc(c2)COC/1 | inactive and 118 nM (active) | inactive and 130 nM (active) |  | 5.01 µM (active) | 4.47 µM (active)
8 | COc1cc(N2CCN(C(C)=O)CC2)ccc1Nc1ncc(Cl)c(Nc2ccc(N3CCN(C(C)=O)CC3)cc2OC)n1 | 291 nM (active) and 372 nM (active) | 366 nM (active) and 1.05 µM (active) |  | 12.6 µM (active) | 25.1 µM (active)
9 | O=Cc1ccc(O)c(O)c1O | inactive | inactive | -7.42% (inactive) | 18.4 µM (active) | 
10 | CCOc1ccc(Cc2cc([C@@H]3O[C@H](CO)[C@@H](O)[C@H](O)[C@H]3O)ccc2Cl)cc1 | inactive | 18600 nM (active) | -2.91% (inactive) | inactive | 
11 | O=C(NCCCNc1nc(Nc2cccc(CN3CCOCC3)c2)ncc1C1CC1)C1CCC1 | 132 nM (active) | 291 nM (active) | 10.1% (inactive) | inactive | 
12 | C[C@]12C=CC(=O)C=C1CC[C@@H]1[C@@H]2[C@@H](O)C[C@@]2(C)[C@H]1CC[C@]2(O)C(=O)CO | inactive | inactive | -7.97% (inactive) and -0.878% (inactive) | inactive | 
13 | CC(=O)OCC(=O)[C@@]1(O)CC[C@H]2[C@@H]3CCC4=CC(=O)CC[C@]4(C)[C@H]3C(=O)C[C@@]21C | inactive | inactive | -12.6% (inactive) and -6.75% (inactive) | inactive | 
14 | Cc1ccccc1OCC(O)CO (stereo unspecified) | inactive | inactive | -4.04% (inactive) | inactive | 
15 | NS(=O)(=O)c1cc2c(cc1C(F)(F)F)NCNS2(=O)=O | inactive | inactive | -4.83% (inactive) | inactive | 
16 | CCCCNc1ncc2c(-c3ccc(F)cc3)nn(CC3CCC(N)CC3)c2n1 (stereo unspecified) | 8 nM (active) | 11.2 nM (active) |  | 7.15 µM (active) | 11.3 µM (active)
17 | CCC[C@@H]1C[C@@H](C(=O)N[C@@H]([C@H]2O[C@H](SC)[C@H](O)[C@@H](O)[C@H]2O)[C@H](C)Cl)N(C)C1 | inactive | inactive | 5.6% (inactive) | inactive | 
18 | Cc1cc(O)cc2c1O[C@](C)(CCC[C@H](C)CCC[C@H](C)CCCC(C)C)CC2 | inactive | inactive | 7.62% (inactive) | inactive | 
19 | Cn1ncc(Cl)c1-c1cc(C(=O)N[C@H](CN)Cc2ccc(F)c(F)c2)sc1Cl | 9.2 µM (active) and 5.9 µM (active) | 11.6 µM (active) and 4.68 µM (active) |  | 3.16 µM (active) | 8.91 µM (active)
20 | CNC(=O)CN(CCN(CCN(CC(=O)[O-])CC(=O)NC)CC(=O)[O-])CC(=O)[O-].O.[Gd+3] | inactive | inactive | -4.04% (inactive) | inactive | 
21 | CN1CCCN(C(=O)c2cccc(-c3ccc(/C=C4/C(=O)Nc5ccc(Cl)cc54)o3)c2)CC1 | 417 nM (active) | 662 nM (active) |  | 4.47 µM (active) | 25.1 µM (active)
22 | C=CCCCCCCCCC(=O)O | inactive | inactive | 9.7% (inactive) | inactive | 
23 | N[C@H](C(=O)O)c1ccc(O)cc1 | inactive | inactive | 5.01% (inactive) | inactive | 
24 | CO/N=C(/C(=O)N[C@@H]1C(=O)N2C(C(=O)[O-])=C(C[n+]3ccn4ncccc43)CS[C@H]12)c1nsc(N)n1 | inactive | inactive | -7.2% (inactive) | inactive | 
